Bioassay records: PubChem BioAssay, several laboratories
An excerpt weighted towards active compounds, which were near 3.5% of everything screened.
BoNT-F LC inh = blocks Botulinum neurotoxin F light chain protease | AID 588497 | inhibition, % at 10 µM | actives 0.22% (n = 360,000) | Multiplex microsphere protease cleavage assay, flow cytometry; in the data active = inhibition above about 35%, passing the limit was not always enough; inconclusive = no clear call, values can overlap the other calls
BJeLR lethal = kills HRASV12-expressing BJeLR cells; actives 0.17% (n = 300,000); AID 1554; BJeLR (HRASV12) viability, CellTiter-Glo ATP luminescence, 48 h; inhibition, % (test concentration not listed); in the data active = inhibition above about 50%; inconclusive = no clear call, values can overlap the other calls
BoNT-A LC inh2 = inhibitors of Botulinum neurotoxin A light chain protease. multiplex microsphere protease substrate cleavage, flow cytometry. inhibition, % at 10 µM. actives 0.17% (n = 360,000)
Anthrax LF inh2 = blocks Bacillus anthracis lethal factor protease. P15917. multiplex microsphere protease cleavage assay, LF. inhibition, % at 10 µM. actives 0.12% (n = 360,000). AID 588501
Target sequence (P15917 whole entry, looked up): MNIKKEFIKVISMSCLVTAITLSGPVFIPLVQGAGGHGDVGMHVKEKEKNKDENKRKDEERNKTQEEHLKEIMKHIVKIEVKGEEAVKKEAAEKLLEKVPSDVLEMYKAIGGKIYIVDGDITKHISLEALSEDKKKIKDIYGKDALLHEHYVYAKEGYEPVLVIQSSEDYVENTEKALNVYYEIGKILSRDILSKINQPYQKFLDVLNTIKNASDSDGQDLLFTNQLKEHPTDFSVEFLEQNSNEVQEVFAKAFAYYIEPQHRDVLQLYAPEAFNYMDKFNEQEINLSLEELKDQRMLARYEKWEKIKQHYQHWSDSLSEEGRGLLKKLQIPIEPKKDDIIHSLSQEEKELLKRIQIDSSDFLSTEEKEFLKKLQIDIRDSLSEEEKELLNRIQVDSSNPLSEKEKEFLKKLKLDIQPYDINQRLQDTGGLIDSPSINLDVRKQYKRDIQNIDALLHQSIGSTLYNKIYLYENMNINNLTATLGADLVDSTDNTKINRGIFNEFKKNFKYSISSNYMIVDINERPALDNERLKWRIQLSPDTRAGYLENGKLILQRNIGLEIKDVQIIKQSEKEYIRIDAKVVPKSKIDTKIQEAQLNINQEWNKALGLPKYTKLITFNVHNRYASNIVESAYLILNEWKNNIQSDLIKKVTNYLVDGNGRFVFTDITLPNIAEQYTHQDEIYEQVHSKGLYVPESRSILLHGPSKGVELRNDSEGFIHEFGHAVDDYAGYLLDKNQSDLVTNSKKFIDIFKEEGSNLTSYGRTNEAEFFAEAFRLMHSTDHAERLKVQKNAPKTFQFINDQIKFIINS
Autofluor counter = counter-screen for toxin protease inhibitors: compound fluorescence; fluorescence intensity (concentration not given with the values); compound autofluorescence counterscreen, microsphere flow cytometry; hits give high values; actives 3.1% (n = 360,000); in the data active = fluorescence intensity above about 16000; inconclusive = no clear call, values can overlap the other calls
Each line names hits and unclear results; the compound was inactive in the other large screens. Rule as the data show it, unless noted: active = inhibition above about 30%; inconclusive = no clear call, values can overlap the other calls; inactive = below that.

CN1C(=O)N(S(=O)(=O)c2ccc(F)c(F)c2F)C(=O)C1(C)C	none
CCOC(=O)C1(C(=O)OCC)C(C)CC(=O)N1c1ccccc1OC (stereo not drawn)	none (no result: BJeLR lethal)
O=C(Nc1cc(Cl)cc(Cl)c1)c1cnn2cccnc12	none
Cc1ccccc1C(=O)Nc1ccccc1C(=O)NCc1ccccc1	Autofluor counter 21881
Cc1ccc2[nH]c(=O)c(C(c3nnnn3Cc3ccccc3)N3CCc4ccccc43)cc2c1 (stereo not drawn)	none
Cc1ccccc1NC(=O)c1ccccc1O	Autofluor counter 22757
CC(=O)Nc1ccc(S(=O)(=O)c2c(N)n(CCN3CCOCC3)c3nc4ccccc4nc23)cc1	none
COc1ccc(OCc2cc(/C=N\NC(=O)c3ccccc3)ccc2OC)cc1	none
CC(O)(CS(=O)(=O)c1ccccc1)C(=O)Nc1cccc(C(F)(F)F)c1 (stereo not drawn)	Autofluor counter 21019
CSc1cccc(NC(=O)CSc2nnc(C)s2)c1	Autofluor counter 16404
Cc1cc(C)c(OCCCCNCc2ccccc2)c(Cl)c1	BoNT-A LC inh2 inconclusive, Autofluor counter 21662
COc1ccc(N(C(=O)CCl)C(C(=O)NC2CCCCC2)c2cccnc2)cc1 (stereo not drawn)	BJeLR lethal 81
CC(C)(C)NS(=O)(=O)c1cnc(Cl)c(Cl)c1	none (no result: BoNT-F LC inh, BoNT-A LC inh2, Anthrax LF inh2, Autofluor counter)
COc1ccc(CN2CCN(c3ncccn3)CC2)c(OC)c1	Autofluor counter 22491
Cc1ccc(CSCCNC(=O)c2ccc(Cl)c(S(=O)(=O)N3CCOCC3)c2)cc1	Autofluor counter 20110
COC(=O)c1sc(NC(=O)CSc2nnnn2-c2cccc(OC)c2)nc1C	BoNT-F LC inh inconclusive
O=S1(=O)N=C(Nc2nncs2)c2ccccc21	BoNT-A LC inh2 inconclusive, Autofluor counter 22257
COc1ccc(-c2n[nH]c(=S)n2Cc2ccco2)cc1	Autofluor counter 21139
COc1ccc(CN2CCC(C(N)=O)CC2)cc1OCc1ccccc1	BoNT-F LC inh inconclusive
O=C(c1ccc(Br)cc1)C1CCc2occc2C1=O (stereo not drawn)	Autofluor counter 22206
COc1ccc(Cl)cc1Cn1c(C)c(C(=O)NCc2ccc(F)cc2)sc1=O	none (no result: BJeLR lethal)
CC1(C(=O)NS(=O)(=O)Cc2ccccc2C(F)(F)F)CCN1C(=O)Cc1ccccc1 (stereo not drawn)	none (no result: BJeLR lethal)
CC(C)c1nnc(NC(=O)CSc2nc3ccccc3s2)s1	Autofluor counter 20149 (no result: BJeLR lethal)
NNC(=O)c1nc(-c2ccccc2)n2c1CCCCC2	BoNT-A LC inh2 inconclusive, Autofluor counter 20671
CC(C)C(=O)Nc1ccc(NC(=S)NC(=O)c2cc3ccccc3o2)cc1	none
FC(F)(F)c1ccccc1Cc1c(-c2ccco2)nc2ccc(Br)cn12	none (no result: BJeLR lethal)
COc1ccc(-n2cnc3cc(NCc4ccccn4)ccc32)cc1	Autofluor counter 18683
Cn1c(=O)c2cc(NC(=O)NCc3ccc(F)cc3)ccc2n1C	none (no result: BJeLR lethal)
CCn1nnc(NC(=O)c2cc3ccccc3o2)n1	Autofluor counter 21445
O=C(NNC(=O)C1COc2ccccc2O1)c1ccccc1 (stereo not drawn)	Autofluor counter 22774
Cc1ccc2nc(C(F)OC(F)(F)F)[nH]c2c1 (stereo not drawn)	Autofluor counter 17272
CC(C)c1ccc(-c2c(NCCc3ccccc3)c(=O)c2=O)cc1	none
O=c1nc(/C=C/c2cccn2-c2ccc([N+](=O)[O-])cc2)cc(C(F)(F)F)[nH]1	none
COc1ccc2[nH]c(=O)c(CN(C(=O)c3cccnc3)c3cc(C)ccc3C)cc2c1	Autofluor counter 18114
O[C@@H](c1cc(C(F)(F)F)nc2c(C(F)(F)F)cccc12)[C@H]1CCCCN1	none
CCCSC1=C(C#N)C(c2ccc(OC)cc2)C2=C(CC(C)(C)CC2=O)N1 (stereo not drawn)	none
O=C(NCc1ccc(Cl)cc1)c1ccc(Cn2cc(C(F)(F)F)ccc2=O)cc1	none
CC(C)NC(=O)C1(C)CCCN1Cc1ccccc1C#N (stereo not drawn)	none (no result: BJeLR lethal)
CC(C)c1ccc(/C=C/C(=O)n2nnc3ccccc32)cc1	none
O=C(NCc1ccccc1Cl)c1ccc(Cn2cc(C(F)(F)F)ccc2=O)cc1	Autofluor counter 17060
COc1ccc(N(Cc2cc(=O)[nH]c3ccccc23)C(=O)c2ccco2)cc1	BoNT-A LC inh2 inconclusive, Autofluor counter 20241
Cc1csc(NC(=O)CSc2nnc(CCNC(=O)c3ccc(Cl)c(Cl)c3)n2C)n1	none
O=C(Nc1ccc(N2CCOCC2)cc1)c1csc([C@H]2C[C@H](O)[C@@H](CO)O2)n1	none (no result: BJeLR lethal)
O=C(CCCN1C(=O)c2ccccc2C1=O)N1CCC(c2ccccc2)C1 (stereo not drawn)	Autofluor counter 20922
O=C(c1ccc2c(=O)n(Cc3ccc4c(c3)OCO4)c(=S)[nH]c2c1)N1CCCCC1	Autofluor counter 22165
COc1cc2c(cc1OC)C(C)N(C(=O)Nc1ccc(F)cc1)CC2 (stereo not drawn)	none
COc1cccc(NC(=O)C(NCCC(C)C)c2ccccc2)c1 (stereo not drawn)	none
CCOC(=O)[C@]12CCCC=C1N(Cc1cccc3ccccc13)C(=O)[C@H](CC(=O)NCCCOC)C2	none (no result: BJeLR lethal)
CC(C)OC(=O)CSc1nnc(-c2ccc(Cl)cc2Cl)n1N	Autofluor counter 22841
Cc1cccn2cc(-c3ccc(S(=O)(=O)N4CCCCC4)cc3)nc12	none
CC(C)c1ccc(NC(=O)C2CC(=O)N(C(C)C)C2)cc1 (stereo not drawn)	BoNT-F LC inh inconclusive
CCOC(=O)CSc1nc2sc3c(c2c(=O)n1C1CCCCC1)CCN(C)C3	BoNT-A LC inh2 74.2, Anthrax LF inh2 48.6
O=C(CN1CCN(c2ccccn2)CC1)Nc1ccc([N+](=O)[O-])cc1C(=O)Nc1ccccc1F	none
COc1cc2c(cc1OC)C(c1cc3cc(OC)c(OC)cc3[nH]c1=O)N(C(=O)C1CC1)CC2 (stereo not drawn)	Autofluor counter 20442 (no result: BJeLR lethal)
Cc1ccc(CN(C(=O)c2ccc([N+](=O)[O-])cc2)C2CCS(=O)(=O)C2)o1 (stereo not drawn)	none
O=S(=O)(c1ccc(N2CC=C(c3ccccc3)CC2)nc1)N1CCCC1	BoNT-A LC inh2 inconclusive, Autofluor counter 24332
CCn1c(=O)c2c(O)cc(=O)oc2c2ccccc21	BoNT-A LC inh2 inconclusive, Autofluor counter 22829
CC(NC(=O)c1cccs1)c1ccc2c(c1)OCO2 (stereo not drawn)	Autofluor counter 20040
Cc1[nH]nc(-c2ccc(O)cc2O)c1Oc1ccccc1	none
Cc1ccsc1C(=O)NC(C)c1ccc2c(c1)OCO2 (stereo not drawn)	Autofluor counter 22863
COc1ncnc2c1ncn2CCCNCCCN1CCCC1=O	none (no result: BJeLR lethal)
COc1ccc(OCc2n[nH]c(=S)n2Cc2ccco2)cc1	none
Cc1cc(=O)[nH]c2c1c(C)nn2C1CCCC1	Autofluor counter 18691 (no result: BJeLR lethal)
CCNC(=O)c1sc(-c2ccccc2)nc1C	BoNT-A LC inh2 inconclusive, Autofluor counter 21235
Cc1ccnc(N/C=C(\C#N)c2nc(-c3cccc(Br)c3)cs2)c1	BoNT-F LC inh 38.7, BoNT-A LC inh2 55.7, Anthrax LF inh2 39.4
